An excerpt weighted towards active compounds, which were near 11% of everything screened.
Vaccinia mCherry = inhibitors of vaccinia virus infection (mCherry reporter signal) | Vaccinia virus mCherry reporter infection, fluorescence | Potency, µM (series often up to 36.5 µM), for inactives: top-dose activity change, negative = inhibition, usual class: inhibitors | actives 0.63% (n = 310,000); calls by dose curve; tested in A549 cells; also: potency is read from the fitted curve at half-maximal effect; % is scaled to controls: 0 for no effect and ±100 for the full control effect; nearly all actives have a fitted effect of over 35% in size
NS1 inh = blocks influenza NS1 protein function; actives 0.4% (n = 270,000); Potency, µM (highest dose often 46.1 µM), inactives show at the top dose activity, positive = more growth; calls by dose curve; also: potency is read from the fitted curve at half-maximal effect; actives are rising curves; nearly all actives have a fitted effect of over 50% in size
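Recovery from NS1-induced slow growth read by OD600 in budding yeast switched to galactose assay medium (pH 6.0, -URA) at 1:100 dilution. Compound 23 nl per well; the matching strain lacking NS1 serves as control.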
Pf growth 48h = P. falciparum growth inhibition at 48 hours (one generation) | AID 504832 | Potency, µM (series often up to 28.7 µM), for the others: at the highest dose activity change, negative = inhibition, actives largely listed as inhibitors | actives 5.9% (n = 310,000) | P. falciparum luciferase growth in erythrocytes, 48 h; also: potency is read from the fitted curve at half-maximal effect; % is scaled to controls: 0 for no effect and ±100 for the full control effect
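Compounds are pin-transferred into medium, infected erythrocytes (2% hematocrit, 0.1% parasitemia final) are added, and plates sit one parasite generation at 37 C in 5% CO2. Detection reagent is then added and luminescence measured.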
HCV inhibitor = inhibitors of hepatitis C virus infection; Huh7.5.1 HCVcc-Cre infection, luciferase reporter, 44 h; Potency, µM (titrated, usually from 41.8 µM), without a hit: top-dose activity change, negative = inhibition, usual class: inhibitors; actives 3.4% (n = 340,000); AID 651820; also: potency is read from the fitted curve at half-maximal effect; % is scaled to controls: 0 for no effect and ±100 for the full control effect
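Luciferase read-out (15 sec integration) after a 15 min room-temperature substrate step quantifies HCVcc-Cre infection. Cells, 1,000 per well, had compound added 4 h post-plating, then virus at ~0.5 moi, and were cultured 44 h.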
Vaccinia Venus = vaccinia inhibition (Venus reporter); Vaccinia virus Venus reporter expression, fluorescence; AID 720580; actives 0.46% (n = 330,000); Potency, µM (titrated, usually from 36.5 µM), inactives show at the highest dose activity change, negative = inhibition, hits mostly inhibitors; calls by dose curve; tested in A549 cells; also: potency is read from the fitted curve at half-maximal effect; % is scaled to controls: 0 for no effect and ±100 for the full control effect; nearly all actives have a fitted effect of over 30% in size
Pf growth 96h = inhibits malaria parasite growth, 96 h | P. falciparum luciferase reporter growth, 96 h | Potency, µM (top dose mostly 28.7 µM), for inactives: at the highest dose activity change, negative = inhibition, hits mostly inhibitors | actives 6.9% (n = 320,000); also: potency is read from the fitted curve at half-maximal effect; % is scaled to controls: 0 for no effect and ±100 for the full control effect
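P. falciparum expressing integrated firefly luciferase, in erythrocytes at 2% hematocrit, 0.05% parasitemia, incubated with compounds 96 h at 37 C, 5% CO2. Growth inhibition read as loss of luminescence; two-generation exposure targets delayed-death apicoplast inhibitors.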
Flu NS1 inh = validation of influenza NS1 protein function inhibitors; shares compounds with NS1 inh; influenza NS1 function cell assay, 15-point titration; activity change, negative = inhibition, % at 32.9 µM; AID 492980; 1,400 tested, under 10 active; calls by dose curve; also: 0% is about no effect
PR8 titer = influenza NS1 inhibitors: inhibition of influenza A/PR/8/34 replication. shares compounds with NS1 inh. MDCK infected influenza A/PR/8/34, virus titer TCID50; hits give low values. virus titer (log TCID50), log10 TCID50 at 5 µM. actives 30% (n = 95); call rule not given here
Numbers without * were called inactive; i = inactive; ? = inconclusive; / = no result given; [ ] = remark or other dose. Unless noted, calls follow the shape of the dose curve; as a rule, active = well fitted inhibition curve with a large enough effect; inconclusive = small, poorly fitted or top-dose-only effect, or another doubt; inactive = no such curve, though single readings can be large or run the other way.

SMILES | Vaccinia mCherry | NS1 inh | Pf growth 48h | HCV inhibitor | Vaccinia Venus | Pf growth 96h | others
C[C@H](NC(=O)c1nc[nH]c1C(=O)N[C@@H](Cc1ccccc1)C(=O)OC(C)(C)C)C(=O)OCc1ccccc1 | i | 11.2µM* | 52.8% | 11.7% | -6.0% | 93.9% | Flu NS1 inh=8.8
Cc1csc2c(SCC(=O)NNC(=O)C(Cl)Cl)ncnc12 | / | -6.6% | 3.29µM* | -0.7% | / | ?
Cc1ccc(CNC(=O)c2c(O)nc3ccccn3c2=O)cc1 | -5.0% | / | / | / | -0.2% | /
Cc1cc(C(=O)O)cc(S(=O)(=O)Nc2ccccc2C(=O)NC(C)c2ccccc2)c1C (stereo unspecified) | / | 7.94µM* | 6.9% | 2.9% | / | 4.6% | Flu NS1 inh=31.3
COc1ccc(NS(=O)(=O)c2ccc(N3CCCC3)c(NC(=S)Nc3ccc(SC(F)F)cc3)c2)cc1 | ? | 8.91µM* | ? | 22.4µM* | -12.5% | 13.1µM* | Flu NS1 inh=?
COc1ccc2[nH]c(=O)c(CN(Cc3ccco3)Cc3nnnn3Cc3ccccc3)cc2c1 | -14.0% | 12.6µM* | ? | -7.7% | -14.7% | / | Flu NS1 inh=11.9
O=C(C1CC1)N1CCc2cc(Br)cc(S(=O)(=O)Nc3ccc(F)c(F)c3)c21 | -14.3% | / | / | / | -11.7% | /
C=C(C)c1cccc(C(C)(C)NC(=O)Nc2ncccn2)c1 | -3.3% | -14.9% | ? | ? | -12.7% | 8.28µM*
COc1cccc(/C=N/NC(=S)Nc2cccnc2)c1 | -5.3% | 1.9% | 33.7% | ? | -14.0% | -23.3%
O=C1[C@@H]2Cc3c([nH]c4ccccc34)C(c3ccccc3)N2C(=O)CN1CCO (stereo partly specified) | / | 2.8% | 4.5% | 8.5% | / | -2.0%
COc1ccc(NC(=O)c2cnc3ccccn3c2=O)c(OC)c1 | -27.5% | / | / | 15.5% | -24.3% | /
O=C(N/N=C/c1cccc([N+](=O)[O-])c1)c1cc(-c2ccc3c4c(cccc24)CC3)n[nH]1 | / | ? | -0.4% | ? | / | ? | Flu NS1 inh=-20.6
COc1cc(F)ccc1S(=O)(=O)N1CCN(c2ccccc2)CC1 | / | -14.5% | 8.0% | -9.4% | / | ?
Cc1ccc(C)c2[nH]c(=O)c(CN(Cc3ccc4c(c3)OCO4)Cc3nnnn3Cc3ccco3)cc12 | / | 11.2µM* | 8.28µM* | ? | -7.4% | ? | Flu NS1 inh=1.5
O=C1CSC(c2ccccn2)N1c1cccc(Cl)c1 (stereo unspecified) | / | -7.4% | -11.1% | 16.1% | / | ?
COC(=O)C1CCN(C(=O)C2CCC(=O)N(CCc3cccc(F)c3)C2)CC1 (stereo unspecified) | / | 4.0% | 1.1% | 20.8% | / | ?
Cc1ccc(-c2nnc(SCC(=O)N/N=C/c3c(C)nn(-c4ccccc4)c3C)n2-c2ccc(C)cc2)cc1 | 37.1% | 9.4% | 13.0% | -3.2% | -1.3% | ?
Cn1c(SCC(=O)c2ccc(F)cc2)ncc(C(=O)Nc2ccccc2)c1=O | -25.9% | / | 16.3% | ? | -17.1% | 20.2%
CCn1nc(C)c(C(=O)Nc2cc(Oc3cc(C)cc(C)c3)cc([N+](=O)[O-])c2)c1C | ? | ? | ? | ? | ? | 11.7µM*
CCn1cc(C(=O)NC2CC3CCC2C3)c(=O)c2ccc(C)nc21 (stereo unspecified) | / | -6.4% | -12.5% | / | / | 5.22µM*
Cc1ccc(C)n1-c1ccc(C(=O)Nc2ccccc2F)cc1 | -0.4% | / | -31.2% | -9.4% | -1.0% | -64.9%
Cc1nnc2c3ccccc3c(-c3ccc(O)cc3)nn12 | / | 2.3% | / | 15.0% | -10.8% | 2.4%
CC(=O)Oc1ccc(C(=O)NCc2ccco2)cc1 | i | 14.5% | 0.1% | 18.1% | -7.4% | ?
COCCN1CCn2c(nc3cc(NC(=O)c4ccc(OC)cc4)ccc32)C1 | i | 12.6µM* | ? | 1.2% | -5.0% | / | Flu NS1 inh=12.8;PR8 titer=8.33
CCOc1ncccc1C(=O)NCc1ccc(C)cc1 | -8.8% | -6.0% | 17.7% | 9.7% | -15.3% | -14.4%
SMILES | Vaccinia mCherry | NS1 inh | Pf growth 48h | HCV inhibitor | Vaccinia Venus | Pf growth 96h | others
O=C(CN1CC[n+]2c(-c3cccs3)csc21)c1ccc(Br)cc1 | -11.1% | 4.47µM* | 13.1µM* | ? | 1.6% | 49.0% | Flu NS1 inh=27.4
Cc1ccc2cc(CN(Cc3ccc4c(c3)OCO4)Cc3nnnn3Cc3ccco3)c(=O)[nH]c2c1C | i[1.46 µM] | -1.4% | 8.28µM* | ? | ? | ?
CCc1ccc(-n2c(SCC(=O)c3ccc4c(c3)NC(=O)CO4)nc3ccccc3c2=O)cc1 | -2.3% | 4.6% | 13.9% | ? | -8.3% | 26.0%
Cc1cc2cc(CNC(=O)c3ccc(S(=O)(=O)N(C)C)cc3)ccc2n1C | 31.8% | 11.2µM* | ? | -11.4% | 65.3% | ? | Flu NS1 inh=25.4
COc1ccc(Oc2nc(-c3ccccc3)ncc2C(=O)O)cc1 | i | / | 1.6% | -8.8% | -1.8% | 35.3%
Cc1nn(-c2ccccc2)c(N)c1N=O | / | 0.1% | 15.2% | -19.8% | / | 20.8%
CN(Cc1ccon1)Cc1cn(C)nc1-c1ccc(Oc2ccccc2)cc1 | 5.8% | -5.4% | -17.0% | -5.5% | -6.3% | -1.3%
Cc1ccccc1CN1CCNC1=O | / | ? | 9.28µM* | 7.7% | / | 25.5%
CC(C)Cn1c(-c2ccco2)nc2c(c(=O)c3ccccc3n2C)c1=O | / | -13.7% | 1.31µM* | -18.3% | / | 1.17µM*
Cc1ccc(C)c(C(=O)COc2ccccc2[N+](=O)[O-])c1 | -0.1% | -7.5% | -2.4% | -2.7% | -7.1% | 35.3%
O=C(NCc1cccs1)C1CCCN1C(=O)Nc1ccccc1Cl (stereo unspecified) | -14.9% | ? | 31.8% | 6.4% | 3.9% | -16.0% | Flu NS1 inh=3.6;PR8 titer=8.5
CN(c1ccccc1)S(=O)(=O)c1cccc(NC(=O)Cn2cnc3ccccc3c2=O)c1 | / | -3.7% | / | 2.82µM* | ? | -34.2%
Cc1ccc(NC(=O)COC(=O)c2ccc3c(c2)OCO3)cc1S(=O)(=O)N1CCCCC1 | i | 10µM* | 18.2% | -4.6% | -6.6% | -0.6% | Flu NS1 inh=6.4
Cc1cc(Nc2ccccc2)n(-c2nc3ccccc3[nH]2)n1 | / | -116.5% | ? | 5.01µM* | ? | /
Nc1ccc(S(N)(=O)=O)cc1N | i | 4.47µM* | 137.3% | -0.2% | 13.9% | 220.7% | Flu NS1 inh=18.9
O=C(C(O)c1ccccc1)N1CCN(S(=O)(=O)c2ccc(OC(F)(F)F)cc2)CC1 (stereo unspecified) | i | / | / | / | -28.5% | /
COC(=O)C1N[C@@H]([C@@H](NC(=O)COc2ccccc2)C(=O)NCc2ccccc2)SC1(C)C (stereo partly specified) | -2.8% | / | / | -9.3% | -24.4% | /
